# Compounds with a hit are over-represented: about 2.3% of the library has one in this group of screens.
# M1 ag: human M1 muscarinic receptor agonism; CHO-K1 hM1, Fluo-8 calcium fluorescence, agonist mode; 0% DMSO, 100% acetylcholine EC100; activation, % at 3 µM; P11229; 360,000 tested, 0.33% active;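 active = activation above the run's mean compound activation plus 3 SD, cut at about 16% in these data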;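 note: peak over basal fluorescence ratio within a 140 s kinetic read after compound addition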
# Target sequence (P11229 whole entry, looked up): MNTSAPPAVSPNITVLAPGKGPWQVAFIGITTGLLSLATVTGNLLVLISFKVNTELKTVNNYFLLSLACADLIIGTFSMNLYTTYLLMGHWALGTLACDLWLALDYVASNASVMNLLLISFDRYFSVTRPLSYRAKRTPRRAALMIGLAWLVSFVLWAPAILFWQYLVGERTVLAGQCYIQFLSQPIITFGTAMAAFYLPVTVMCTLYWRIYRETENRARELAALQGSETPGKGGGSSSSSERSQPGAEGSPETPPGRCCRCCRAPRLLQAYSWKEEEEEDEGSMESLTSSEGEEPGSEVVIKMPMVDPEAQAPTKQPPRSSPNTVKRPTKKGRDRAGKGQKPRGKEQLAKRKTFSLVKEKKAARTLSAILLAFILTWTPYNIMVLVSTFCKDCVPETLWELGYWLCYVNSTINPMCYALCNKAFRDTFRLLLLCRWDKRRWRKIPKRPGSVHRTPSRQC
# M1 PAM: positive allosteric modulators of human M1 muscarinic receptor. activation, % at 3 µM. 360,000 tested, 0.088% active. CHO-K1 hM1, Fluo-8 calcium fluorescence, ACh EC20; 0% = ACh EC20, 100% = maximal ACh. P11229; in the data active = activation above about 19%, passing the limit was not always enough
# CHO-K1 Ca antag: counter-screen for M1 antagonists: effect in parental CHO-K1 cells; ATP-induced calcium, Fluo-8 fluorescence; inhibition, % at 3 µM; 360,000 tested, 0.6% active; AID 602250;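 active = inhibition above a per-plate cutoff, the plate's mean sample inhibition plus 3 SD, cut at about 24% in these data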;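 note: 0% = DMSO plus EC80 ATP and 100% = DMSO alone without ATP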
# M1 PAM parental: nonselective activator or artifact in parental CHO-K1 calcium assay. ATP EC20, Fluo-8 calcium fluorescence; 0% at ATP EC20, 100% at ATP max. activation, % at 3 µM. 360,000 tested, 0.02% active. AID 602247;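 active = activation above the run cutoff, the mean activation of all test compounds plus 3 SD, cut at about 40% in these data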;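 note: peak over basal fluorescence ratio in a 140 s read after ATP addition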
# CHO-K1 Ca ag: counter-screen for M1 agonists: effect in parental CHO-K1 cells. Fluo-8 calcium fluorescence; scaled to maximal ATP response, vehicle zero. activation, % at 3 µM. 360,000 tested, 0.48% active. AID 602248; in the data active = activation above about 15%;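 note: untransfected CHO-K1 host cells lacking M1 receptor as counterscreen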
# CHRM1 antagonist: human CHRM1 antagonism; AID 588852; CHO-K1 hM1, Fluo-8 calcium fluorescence, ACh EC80 antagonist; 360,000 tested, 1.3% active; inhibition, % at 3 µM; P11229;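 active = percent inhibition above its own plate's cutoff, namely the mean of that plate's compound wells plus 3 SD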;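 note: peak over basal fluorescence ratio during 140 s after agonist addition; 0% = ACh EC80 plus DMSO and 100% = DMSO alone without agonist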
# Numbers without * were called inactive; . = not tested or not shown.
SMILES,M1 ag,M1 PAM,CHO-K1 Ca antag,M1 PAM parental,CHO-K1 Ca ag,CHRM1 antagonist
Cc1cc(OCC(=O)Nc2ccc(CN3CCCCC3)cc2)ccc1Cl,-3.8,-30.6,0.5,11.2,13.4,50.5*
Cc1ccc(OS(=O)(=O)c2c(C)nn(C)c2Cl)c(C)c1,-6.4,-22.7,9.3,-22.9,-0.7,61.7*
CNC(=O)c1ccc(NC(=O)c2ccccc2OCc2c(C)noc2C)cc1,-0.1,9.9,-0.6,26.1,1.7,-17.3
CCC(C(=O)OCC(=O)C1(O)CCC2C3CCC4=CC(=O)CCC4(C)C3C(O)CC21C)C(C)C (centres undefined),-2.3,-30.2,-15.0,-1.0,3.7,84.0*
Cc1cc(C)n(C(C)CC(=O)N2CCc3ccccc32)n1 (centres undefined),-4.8,-15.8,-3.9,8.8,0.6,32.6*
CCc1ccc(-c2cc(C)no2)cc1S(=O)(=O)N1CCCN(Cc2ccc(F)cc2)C1,-3.7,-7.5,-8.9,33.0,0.4,1.9
CSc1nc(Cc2ccccc2)nc2ccccc12,-5.6,-2.0,24.0*,-5.1,-0.7,9.8
COCCn1c(-c2ccc(Br)cc2)nc2oc3cc(OC)ccc3c(=O)c2c1=O,-5.9,3.3,3.5,-14.7,-0.4,-2.3
COC(=O)c1oc2ccccc2c1NC(=O)c1ccccc1O,-4.0,0.5,1.2,10.8,3.4,-0.8
COc1ccc(NC(=O)CNC(=O)c2nn(-c3ccc(OC)c(OC)c3)c(=O)c3ccccc23)c(OC)c1,-0.4,3.0,-6.8,1.4,7.3,1.0
Cn1c(=O)c2c(ncn2CC(=O)Nc2ccc(N3CCOCC3)cc2)n(C)c1=O,-0.2,2.0,25.0*,-27.6,-0.2,1.3
CC(=O)Nc1ccc(NC(=O)COC(=O)c2cc(S(=O)(=O)N3CCCC3)ccc2O)cc1,-1.2,-14.5,-7.4,16.0,0.3,30.4*
CCN=C(NCC)SC1CC(=O)N(c2ccc(OCC)cc2)C1=O (centres undefined),0.3,-19.9,11.3,-0.6,6.4,29.5*
CC1(c2nnnn2Cc2ccccc2)CCC(=O)N1CC1CCCCC1 (centres undefined),.,.,10.7,-8.4,1.1,.
CCOC(=O)c1oc2c(O)c(O)ccc2c(=O)c1-c1nncn1-c1ccccc1,-2.6,1.8,-6.2,-1.0,0.0,0.7
CC(C)Cn1c(N)c(C(=O)COC(=O)c2cccc(F)c2)c(=O)n(C)c1=O,-0.3,5.9,9.2,-2.6,5.6,-0.4
COc1cccc(C(=O)c2c(C)c(CCC#N)n3ccccc23)c1,-4.9,9.2,4.3,7.9,25.1*,-8.2
CC(C)n1nnnc1SCC(=O)Nc1ccccc1F,-3.1,2.2,-12.7,4.2,0.8,1.5
Cc1ccc(C)c(OCCC(=O)OCC(=O)NNC(=O)c2ccccc2)c1,-1.1,-15.5,6.5,-8.0,0.6,29.8
O=C(O)CCN1C(=O)C(=C2CCCCCC2)SC1=S,-2.9,5.9,-2.2,18.3,0.5,-7.4
COc1cccc(CC2(CO)CCN(S(=O)(=O)N(C)C)CC2)c1,-1.6,-9.8,17.1,-12.4,0.0,3.4
O=S1(=O)CC=C(CSc2nc3ccccc3[nH]2)C1,-10.6,-19.5,13.3,-6.9,-0.1,26.1*
CCOc1ccc(-c2cc(C(=O)NCCCN3CCCC3)c3ccccc3n2)cc1,-12.1,-10.3,-7.0,-7.6,1.5,7.5
Cc1cccc(C)c1NC(=O)N1CCC(c2nc3ccccc3o2)CC1,-6.4,-15.4,-8.0,-7.6,1.2,27.6*
COc1ccc(NC(=S)NCc2ccco2)cc1,-4.3,5.3,-17.2,17.9,0.4,-6.1
SMILES,M1 ag,M1 PAM,CHO-K1 Ca antag,M1 PAM parental,CHO-K1 Ca ag,CHRM1 antagonist
Cc1ccc(N(CC(=O)N2CC(=O)Nc3ccccc32)S(=O)(=O)c2ccc3c(c2)OCCO3)cc1,-3.1,6.2,29.1*,-2.6,0.3,-1.6
Cc1nc2nc(C)c(CCC(=O)NC(C)c3ccc4c(c3)OCCO4)c(C)n2n1 (centres undefined),-5.6,-10.1,-1.1,5.5,0.5,68.0*
O=C(CCCN1CCC(c2ccccc2)C1)c1ccc2c(c1)OCCO2 (centres undefined),-7.6,-26.3,-20.1,3.1,1.8,34.8*
CC(=O)Nc1ccc(CN2CCCC(C(=O)c3ccc(C(F)(F)F)cc3)C2)cc1 (centres undefined),-15.5,-37.5,-15.5,18.3,3.2,50.9*
NS(=O)(=O)c1ccc(NC(=O)COC(=O)CN2C(=O)C3CC=CCC3C2=O)cc1 (centres undefined),-1.5,2.3,-16.5,11.0,0.7,-5.8
O=C1C2C3c4ccccc4C(c4ccccc43)C2C(=O)N1c1nc(-c2ccccc2)cs1 (centres undefined),0.0,20.1*,4.7,-2.4,0.1,-6.0
Cc1ccc(NC(=O)CCCn2nc(C)c3c(C)n(-c4ccccc4)nc3c2=O)c(Cl)c1,-4.5,5.7,-11.1,17.0,-0.6,-2.9
CCOC(=O)C1CCCN(C2CC(=O)N(c3cccc(C)c3)C2=O)C1 (centres undefined),46.9*,-22.9,2.4,-2.1,0.1,22.6
NC(c1ccccc1)c1ccncc1 (centres undefined),-1.0,8.4,-5.9,17.0,0.1,-14.2
C=C(C)COc1ccc2oc(C)c(C(=O)OCCOC)c2c1,-4.2,-0.8,1.4,8.2,-0.1,1.4
COc1ccc(NC(=O)CNC(=O)C23CC4CC(CC(C4)C2)C3)c(OC)c1,-2.0,6.6,1.3,-13.9,0.0,-8.8
COc1ccccc1NC(=O)C(=O)N1CCCC1,-3.8,-0.5,-4.9,17.7,15.9*,8.3
COc1ccc(C(C(=O)NC2CCCCC2)N(Cc2cccnc2)C(=O)c2snc(C(N)=O)c2N)cc1 (centres undefined),-1.6,2.2,-9.0,9.5,1.4,-2.0
Cc1c(NS(=O)(=O)c2cccc(C(=O)N3CCC(C(N)=O)CC3)c2)c(=O)n(-c2ccccc2)n1C,4.5,31.1*,-14.7,17.3,1.6,-34.7
Cc1noc(C)c1S(=O)(=O)Nc1ccc(C(=O)N2CCN(c3ccc(Cl)cc3)CC2)cc1,5.6,-13.4,21.8,7.5,10.1,18.4*
CCCC(=O)NC(=S)Nc1ccc(S(=O)(=O)Nc2ccc(OCC)cc2)cc1,27.8*,7.6,5.8,34.3,26.9*,14.1
O=c1cc2c(nn1Cc1cccc(Cl)c1)-c1ccccc1CC2,-5.1,-7.8,47.2*,1.1,2.9,-13.4
CC(C)C[C@H]1CNC(=S)N1CC1CCN(CCC23CC4CC(CC(C4)C2)C3)CC1,-10.0,-31.2,-18.5,24.2,1.0,87.6*
CCCNC(=O)N1CCN(C(c2ccccc2)c2ccccc2)CC1,-5.1,6.2,-8.5,12.3,-0.4,-8.8
O=C(CN1C(=O)NC2(CCCCC2)C1=O)Nc1ccccc1N1CCCC1,-0.2,10.1,3.5,-23.5,-0.1,-6.9
COc1ccccc1NC(=O)CCc1nnc2ccc(N3CCN(C)CC3)nn12,-3.0,1.3,4.8,-22.5,-0.1,-2.1
